Among all 39,000 compounds or so, about 1,500 (3.8%) were called active. Many of the other results were omitted from the sample, so actives are more common in it than they were.
These compounds were tested on HSkMC (human skeletal muscle cells) (assay: cytotoxicity call (relative viability < 0.9)). Conditions: 10 µM.
`Cc1noc(C)c1NC(=O)Nc1cccc2c1O[C@@H](CN(C)S(C)(=O)=O)[C@H](C)CN([C@@H](C)CO)C2=O` was tested, and the cytotoxicity call was “inactive”.
For `Cc1ccc(NC(=O)Nc2cc(C(F)(F)F)ccc2F)cc1Nc1ccc2c(c1)NC(=O)/C2=C\c1ccc[nH]1`, the cytotoxicity call was “active”.
`C[C@H](CO)N1C[C@H](C)[C@H](CN(C)C(=O)Nc2ccc3c(c2)OCO3)OCCCC[C@H](C)Oc2ccc(NC(=O)CCC(F)(F)F)cc2C1=O` was tested, and the cytotoxicity call was “inactive”.
For `COc1ccc(S(=O)(=O)N(C)C[C@@H]2OCCCC[C@H](C)Oc3ccc(NC(=O)Nc4ccc(C(F)(F)F)cc4)cc3C(=O)N([C@H](C)CO)C[C@@H]2C)cc1`, the cytotoxicity call was “inactive”.
With `C[C@H]1CN([C@@H](C)CO)C(=O)c2cc(/C=C/c3ccccc3)cnc2O[C@@H]1CN(C)S(=O)(=O)c1cn(C)cn1` the cytotoxicity call was “inactive”.
With `Cc1noc(C)c1NC(=O)Nc1ccc2c(c1)C(=O)N([C@@H](C)CO)C[C@H](C)[C@@H](CN(C)Cc1ccc3c(c1)OCO3)OCCCC[C@@H](C)O2` the cytotoxicity call was “inactive”.
In the case of `C[C@H]1CN([C@@H](C)CO)C(=O)Cc2cc(NS(=O)(=O)c3cccs3)ccc2O[C@@H]1CN(C)Cc1ccc(Cl)c(Cl)c1`, the cytotoxicity call was “inactive”.
For `COC(=O)C[C@H]1CC[C@@H]2[C@H](COC[C@H](O)CN2S(=O)(=O)c2ccc(F)cc2)O1`, the cytotoxicity call was “inactive”.
In the case of `C[C@H]1CCCCO[C@@H](CN(C)Cc2ccc(C(=O)O)cc2)[C@@H](C)CN([C@@H](C)CO)C(=O)c2cc(NC(=O)Nc3cccc4ccccc34)ccc2O1`, the cytotoxicity call was “inactive”.
For `C[C@H]1CCCCO[C@H](CN(C)C(=O)C2CCCCC2)[C@@H](C)CN([C@@H](C)CO)C(=O)c2cc(NS(=O)(=O)c3ccc(Cl)cc3)ccc2O1`, the cytotoxicity call was “active”.
For `CO[C@H](CN(C)C(=O)C1CCOCC1)[C@H](C)CN(C(=O)Nc1ccc(C(F)(F)F)cc1)[C@@H](C)CO`, the cytotoxicity call was “inactive”.
`CN1C(=O)c2cc(NC(=O)C3CCOCC3)ccc2OC[C@@H]2O[C@H](CC(=O)NCc3ccc4c(c3)OCO4)CC[C@@H]21` was tested, and the cytotoxicity call was “inactive”.
For `COc1ccc(CN(C)C[C@@H]2Oc3ccc(NC(=O)Nc4ccc(C(F)(F)F)cc4)cc3CC(=O)N([C@@H](C)CO)C[C@@H]2C)cc1`, the cytotoxicity call was “inactive”.
`C[C@H]1CN([C@@H](C)CO)C(=O)c2cc(NC(=O)Nc3ccc(F)cc3)ccc2O[C@@H]1CN(C)Cc1ccc(Oc2ccccc2)cc1` was tested, and the cytotoxicity call was “inactive”.
For `C[C@@H]1CN([C@H](C)CO)C(=O)c2cc(NC(=O)Nc3ccc(C(F)(F)F)cc3)ccc2O[C@@H](C)CCCCO[C@@H]1CN(C)Cc1ccccc1`, the cytotoxicity call was “active”.
In the case of `COc1ccc([Si](C)(C)[C@@H]2[C@@H](CCn3cc([C@H](O)c4ccccc4)nn3)O[C@]3(C(=O)N(Cc4cccc(N5CCOC5=O)c4)c4ccccc43)[C@H]2C)cc1`, the cytotoxicity call was “inactive”.
With `CCC(=O)N1C[C@]2(CN(C2)S(=O)(=O)C)c2c(n(c3cc(ccc23)OC)C)[C@@H]1CO` the cytotoxicity call was “inactive”.
In the case of `CCS(=O)(=O)Nc1ccc2c(c1)C(=O)N(C)[C@@H]1CC[C@H](CC(=O)NCCCN3CCOCC3)O[C@H]1CO2`, the cytotoxicity call was “inactive”.
With `C[C@H](CO)N1C[C@H](C)[C@H](CN(C)Cc2ccc(Cl)c(Cl)c2)Oc2ccc(NC(=O)Cc3ccccc3)cc2CC1=O` the cytotoxicity call was “inactive”.
`COc1ccc(NC(=O)N(C)C[C@H]2OCCCC[C@H](C)Oc3ccc(NC(=O)Nc4ccc(C(F)(F)F)cc4)cc3C(=O)N([C@@H](C)CO)C[C@@H]2C)cc1` was tested, and the cytotoxicity call was “inactive”.
In the case of `C[C@H](CO)N1C[C@H](C)[C@H](CN(C)Cc2ccc(C(F)(F)F)cc2)OCc2ccccc2-c2c(n(C)c3ccccc23)C1=O`, the cytotoxicity call was “inactive”.
In the case of `Cc1ccc(S(=O)(=O)N(C)C[C@H]2Oc3ccc(NC(=O)Cn4cnnn4)cc3CC(=O)N([C@H](C)CO)C[C@@H]2C)cc1`, the cytotoxicity call was “inactive”.
`C[C@H]1CN([C@@H](C)CO)C(=O)c2cc(NC(=O)C3CCCCC3)ccc2O[C@@H]1CN(C)Cc1ccc(-c2ccccc2)cc1` was tested, and the cytotoxicity call was “inactive”.
For `C[C@@H]1CN([C@H](C)CO)C(=O)c2cc(NS(C)(=O)=O)ccc2O[C@@H]1CN(C)C(=O)NC1CCCCC1`, the cytotoxicity call was “inactive”.
For `C[C@H](CO)N1C[C@H](C)[C@@H](CN(C)S(=O)(=O)c2ccccc2)Oc2ccc(NS(=O)(=O)c3ccc(F)cc3)cc2CC1=O`, the cytotoxicity call was “inactive”.
With `C[C@@H]1CN([C@@H](C)CO)S(=O)(=O)c2ccc(C#CC3CCCC3)cc2O[C@H]1CN(C)C(=O)Cc1ccncc1` the cytotoxicity call was “inactive”.
For `CCN1C(=O)[C@H]2[C@@H](O)CS[C@H]2C1=O`, the cytotoxicity call was “inactive”.
In the case of `CCS(=O)(=O)Nc1ccc2c(c1)CC(=O)N2`, the cytotoxicity call was “inactive”.
`C[C@@H]1CCCCO[C@H](CN(C)C(=O)Cc2ccccc2)[C@H](C)CN([C@H](C)CO)C(=O)c2cc(NS(=O)(=O)c3ccc(Cl)cc3)ccc2O1` was tested, and the cytotoxicity call was “inactive”.
`Cc1cc(C(=O)Nc2cccc3c2O[C@H](CN(C)S(=O)(=O)c2cccs2)[C@H](C)CN([C@H](C)CO)C3=O)n(C)n1` was tested, and the cytotoxicity call was “inactive”.
For `CC(/C=C/C(=O)NO)=C\c1cccc(OC[C@@H]2[C@H]3C[C@H]4c5[nH]c6ccccc6c5CCN4C[C@@H]3CC[C@@H]2O)c1`, the cytotoxicity call was “inactive”.
In the case of `COc1ccc(C#Cc2cnc3c(c2)C(=O)N([C@@H](C)CO)C[C@@H](C)[C@H](CN(C)CC2CCOCC2)O3)cc1`, the cytotoxicity call was “inactive”.
In the case of `CS(=O)(=O)O.Oc1ccc(C2CNCCc3c2cc(O)c(O)c3Cl)cc1` (centres undefined), the cytotoxicity call was “inactive”.
With `O=C1CN(S(=O)(=O)Cc2ccccc2)C[C@@H]2[C@@H](c3ccc(C#Cc4cccc(F)c4)cc3)[C@@H](CO)N12` the cytotoxicity call was “active”.
`O=C(CN1C(=O)c2cccc3cccc(c23)C1=O)N1CCN(CCN2C(=O)[C@@H]3[C@@H](C2=O)[C@@H]2C=C[C@@H]3C2)CC1` was tested, and the cytotoxicity call was “inactive”.
For `C[C@@H]1CN([C@H](C)CO)C(=O)c2cccc(NC(=O)Nc3ccc(F)cc3)c2O[C@H]1CN(C)Cc1ccc(-c2ccccc2)cc1`, the cytotoxicity call was “inactive”.
`C=CC(=O)N1CC[C@@H](Oc2nc(Nc3ccc(N4CCC(N5CCN(C)CC5)CC4)cc3)c(C(N)=O)nc2CC)C1` was tested, and the cytotoxicity call was “active”.
For `C=CCC[C@H](Cc1ccc(F)cc1)C(=O)O[C@@H](CNC(=O)[C@@H](CC=C)CC(=O)N[C@@H](CO)Cc1ccccc1)c1ccccc1`, the cytotoxicity call was “inactive”.
`COc1ccc2c3c([nH]c2c1)[C@H](CO)N(C[C@]13CN(Cc2cc(on2)-c2ccccc2)C1)C(=O)Nc1ccc(cc1)F` was tested, and the cytotoxicity call was “active”.
`Cc1ncc(NC(=O)c2ccc(CN3CCN(C)CC3)c(C(F)(F)F)c2)cc1Nc1nccc(-c2cccnc2)n1` was tested, and the cytotoxicity call was “inactive”.
For `C[C@H](CO)N1C[C@H](C)[C@H](CN(C)Cc2ccc(Cl)c(Cl)c2)Oc2ccc(NS(=O)(=O)c3ccccc3)cc2CC1=O`, the cytotoxicity call was “inactive”.
In the case of `COc1ccc([C@H]2CC=CC[C@H](C)Oc3ccccc3C(=O)N(C)[C@@H](Cc3ccccc3)C(=O)N2)c(OC)c1`, the cytotoxicity call was “inactive”.
With `C[C@H](CO)N1C[C@H](C)[C@H](CN(C)CC2CC2)Oc2ccc(NC(=O)CCN3CCOCC3)cc2CC1=O` the cytotoxicity call was “inactive”.
`O=C(C[C@H]1CC[C@@H](NC(=O)Cc2ccccn2)[C@@H](CO)O1)NCCCN1CCOCC1` was tested, and the cytotoxicity call was “inactive”.
With `O=C(C[C@@H]1CC[C@H]2[C@@H](COC[C@@H](O)CN2S(=O)(=O)c2cccc(Cl)c2)O1)NCCCN1CCOCC1` the cytotoxicity call was “inactive”.
In the case of `Cc1ccc(S(=O)(=O)Nc2ccc3c(c2)C(=O)N([C@@H](C)CO)C[C@@H](C)[C@H](CN(C)C(=O)Nc2ccc(C(F)(F)F)cc2)O3)cc1`, the cytotoxicity call was “inactive”.
With `C=CCC[C@H](Cc1ccc(F)cc1)C(=O)O[C@@H](CNC(=O)[C@H](CC=C)CC(=O)N(CCO)Cc1ccccc1)c1ccccc1` the cytotoxicity call was “inactive”.
In the case of `C[C@@H]1CN([C@H](C)CO)C(=O)c2cc(NC(=O)Nc3ccc(C(F)(F)F)cc3)ccc2O[C@H]1CN(C)CC1CCCCC1`, the cytotoxicity call was “inactive”.
For `C[C@H](CO)N1C[C@H](C)[C@H](CN(C)CC2CCCCC2)OCCCC[C@H](C)Oc2ccc(NC(=O)Nc3ccc(F)cc3)cc2C1=O`, the cytotoxicity call was “active”.
`Cc1ccc(S(=O)(=O)N(C)C[C@H]2OCCCC[C@@H](C)Oc3ccc(NS(C)(=O)=O)cc3C(=O)N([C@H](C)CO)C[C@H]2C)cc1` was tested, and the cytotoxicity call was “inactive”.
`CN(C)CCCNC(=O)C[C@H]1CC[C@H]2[C@@H](COC[C@H](O)CN2C(=O)Nc2cc(Cl)cc(Cl)c2)O1` was tested, and the cytotoxicity call was “inactive”.
In the case of `C[C@@H]1CN([C@@H](C)CO)C(=O)c2cc(NC(=O)Nc3cccc4ccccc34)ccc2O[C@@H]1CN(C)Cc1ccc(-c2ccccc2)cc1`, the cytotoxicity call was “active”.
For `C[C@H]1CN([C@@H](C)CO)C(=O)CCCn2nncc2CO[C@@H]1CN(C)C(=O)Nc1ccc(N2CCCCC2)cc1`, the cytotoxicity call was “inactive”.
With `C[C@H]1CN([C@@H](C)CO)C(=O)c2cc(NC(=O)Cn3cnnn3)ccc2O[C@H]1CN(C)C(=O)Nc1ccc(C(F)(F)F)cc1` the cytotoxicity call was “inactive”.
With `C[C@@H]1CN([C@@H](C)CO)C(=O)Cc2cc(NC(=O)Nc3cccc4ccccc34)ccc2O[C@@H]1CN(C)C(=O)Nc1cccc2ccccc12` the cytotoxicity call was “inactive”.
In the case of `Cc1noc(C)c1S(=O)(=O)Nc1ccc2c(c1)C(=O)N([C@H](C)CO)C[C@@H](C)[C@@H](CN(C)Cc1ccc(Cl)c(Cl)c1)OCCCC[C@H](C)O2`, the cytotoxicity call was “active”.
In the case of `C=C/C=C/[C@@H]1C(=C)CN([C@@H](Cc2ccccc2)C(=O)OC)[C@H]1[C@@H](O)CCn1cc(CCC(=O)NO)nn1`, the cytotoxicity call was “inactive”.
In the case of `C[C@H](CO)N1C[C@H](C)[C@H](CN(C)Cc2ccc(C(=O)Nc3ccccc3N)cc2)Oc2ccc(NC(=O)C3CCCCC3)cc2C1=O`, the cytotoxicity call was “inactive”.
With `C[C@@H]1CN([C@H](C)CO)C(=O)c2cc(C#Cc3ccccc3F)cnc2O[C@@H]1CN(C)C(=O)Cc1ccncc1` the cytotoxicity call was “inactive”.
In the case of `Cc1noc(C)c1S(=O)(=O)Nc1cccc2c1O[C@@H](CN(C)S(=O)(=O)c1ccc(Cl)cc1)[C@@H](C)CN([C@H](C)CO)C2=O`, the cytotoxicity call was “inactive”.
For `C[C@@H]1CN([C@@H](C)CO)C(=O)c2cc(NS(=O)(=O)c3ccc(Cl)cc3)ccc2O[C@@H]1CN(C)Cc1ccc(C(F)(F)F)cc1`, the cytotoxicity call was “active”.
With `COc1ccc(S(=O)(=O)N(C)C[C@@H]2Oc3ccc(NS(=O)(=O)c4ccc(F)cc4)cc3CC(=O)N([C@H](C)CO)C[C@H]2C)cc1` the cytotoxicity call was “inactive”.
`C[C@@H]1CN([C@@H](C)CO)C(=O)Cc2cc(NC(=O)Nc3ccccc3)ccc2O[C@@H]1CN(C)Cc1ccc(Oc2ccccc2)cc1` was tested, and the cytotoxicity call was “active”.
`COc1ccc(NC(=O)Nc2ccc3c(c2)C(=O)N([C@@H](C)CO)C[C@@H](C)[C@H](CN(C)C(=O)Nc2c(C)noc2C)OCCCC[C@H](C)O3)cc1` was tested, and the cytotoxicity call was “inactive”.

From the antibiotic and cytotoxicity screens of Wong et al. (2023)
